In ChEMBL document CHEMBL3433997, “St. Jude Leishmania screening dataset” (2016) one finds inhibition data, which are given here for 33 molecules.

Type in all cases: functional
Test [1] concerns the target Solute carrier family 2, facilitated glucose transporter member 1 (Homo sapiens) (UniProt P11166). Put plainly: ST_JUDE_LEISH: Cytotoxicity at 2uM final concentration against transgenic Leishmania Mexicana promastigotes LmGLUT1 that are glucose transport deficient and complemented with the human glucose transporter GLUT1. Activity is measured by DNA content using SYBR green in vitro.

The target of test [2] is Hexose transporter 1 (Plasmodium falciparum) (UniProt O97467). The test can be described thus: ST_JUDE_LEISH: Cytotoxicity at 2uM final concentration against transgenic Leishmania Mexicana promastigotes LmPfHT that are glucose transport deficient and complemented with the Plasmodium falciparum hexose transporter. Activity is measured by DNA content using SYBR green in vitro.

The target in test [3] is Glucose transporter (Leishmania mexicana) (UniProt O61059). The test can be described thus: ST_JUDE_LEISH: Cytotoxicity at 2uM final concentration against transgenic Leishmania Mexicana promastigotes LmGT2 that are glucose transport deficient and complemented with the L. Mexicana glucose transporter 2. Activity is measured by DNA content using SYBR green in vitro.

Sequence of Solute carrier family 2, facilitated glucose transporter member 1 (Homo sapiens) (P11166 whole entry): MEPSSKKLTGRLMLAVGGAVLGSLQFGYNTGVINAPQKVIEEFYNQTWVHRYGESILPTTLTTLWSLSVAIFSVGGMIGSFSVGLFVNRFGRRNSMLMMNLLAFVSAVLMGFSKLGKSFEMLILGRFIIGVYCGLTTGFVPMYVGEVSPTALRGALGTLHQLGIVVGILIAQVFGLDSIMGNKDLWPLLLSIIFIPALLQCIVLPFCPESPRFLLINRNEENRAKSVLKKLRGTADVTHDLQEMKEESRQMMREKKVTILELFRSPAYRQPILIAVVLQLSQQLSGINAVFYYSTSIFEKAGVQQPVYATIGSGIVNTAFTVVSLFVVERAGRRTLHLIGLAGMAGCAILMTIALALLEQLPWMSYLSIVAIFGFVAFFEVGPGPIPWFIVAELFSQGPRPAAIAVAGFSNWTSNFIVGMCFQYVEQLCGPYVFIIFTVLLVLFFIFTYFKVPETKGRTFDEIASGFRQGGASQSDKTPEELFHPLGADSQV

Consider `CN1CCN(CCCN(Cc2ccc(-c3ccc(CNC4CCCC4)cc3)cc2)C(=O)CCC2CCCC2)CC1`, for which the inhibition turned out to be 76.5% in test [1], 79.8% in test [2] and 5.69% in test [3].
The corresponding values for `O=C(NCCNc1nc(NCCNC(=O)Nc2ccccc2)c2ccc(=O)n(-c3c(F)cccc3F)c2n1)Nc1ccccc1` are 2.75%, 1.99% and -0.37%.
Regarding `COC(=O)c1ccc2c(-c3nc4ccc(OC)cc4[nH]3)c[nH]c2c1`, the inhibition in test [1] is 11.5%; in test [2] it was 10.3%; in test [3], 8.93%.
For `O=C(NCc1ccccc1)NC1CCN(c2ccnc3cc(Cl)ccc23)C1` (centres undefined) the same measures were -2.48%, 0.99% and 0.94%.
For `Cc1cccc2nc(-c3cccc(-c4cccc(NC(=O)Nc5ccc(F)c(F)c5F)c4)c3)[nH]c12` the same measures were 1.75%, 2.51% and 2.44%.
Take `COc1ccc2c(OC)c(CNCCCCCCNCc3ccc4cc(OC)ccc4c3OC)ccc2c1`: the inhibition in test [1] is 106%; in test [2], 107%; in test [3], 107%.
For `COc1ccccc1-c1ccc(CNC(=O)C(CN2CCN(C)CC2)c2ccccc2)cc1` (centres undefined), the inhibition stood at 2.94% in test [1], 1.12% in test [2] and 2.44% in test [3].
For `Oc1ccc(-c2cc(-c3ccc(O)cc3)nc(-c3ccccc3)n2)cc1` the same measures were 2.51%, 1.53% and 0.82%.
For `CC(C)(C)c1ccc(CNC(=O)c2ccc(-c3nc4ccc(Cl)cc4[nH]3)cc2)cc1` the same measures were 1.67%, 1.77% and 1.63%.
`CCOC(=O)c1ccc(NC(=O)N(Cc2ccc(-c3ccc(CN4CCNCC4)cc3)cc2)Cc2cccnc2)cc1`: the inhibition in test [1] was 2.01%; in test [2], 2.09%; in test [3] it was 0.48%.
For the molecule `FC(F)(F)COc1c(CNCCCCCCNCc2ccc3ccccc3c2OCC(F)(F)F)ccc2ccccc12`, the inhibition in test [1] is 87.7%; in test [2], 95.5%; in test [3] it was 104%.
As to `COc1cccc(C(=O)Nc2nonc2-c2ccc(OC)c(OC)c2)c1`, the inhibition in test [1] was found to be 2.16%; in test [2], 2.49%; in test [3], 1.34%.
With `C=CC[C@H](C[C@H](O)[C@H](Cc1ccccc1)NC(=O)c1nn(-c2ccccc2)nc1C)C(=O)NC1CCCCC1`, the inhibition in test [1] came out at 2.06%; in test [2], 2.34%; in test [3] it was 2.36%.
Take `Cc1ccc(Oc2ccccc2NC(=O)CCc2nc3ccccc3c(=O)[nH]2)cc1`: the inhibition in test [1] was 0.1%; in test [2], 0.95%; in test [3], 2.88%.
For `COc1ccc(CN(C)CCCc2ccc(NC(=O)c3cc4ccccc4[nH]3)cc2)cc1OC` the same measures were 3.27%, 1.65% and 0.23%.
In the case of `N[C@@H](COc1cccc2c(-c3ccncc3)c(-c3cccc(NC(=O)Nc4ccccc4)c3)nn12)c1ccccc1`, the results for the inhibition in test [1], in test [2] and in test [3] were -2.24%, -1.71% and -2.62%, respectively.
For `O=C(Nc1ccc(Br)cc1)N(CCN1CCOCC1)CC(O)COCc1ccc(Cl)c(Cl)c1` (centres undefined) the same measures were 2.07%, 1.38% and -5.49%.
The corresponding values for `CCc1cn2c3c(cc(C(=O)N[C@@H](Cc4ccccc4)[C@H](O)CNC4CCOCC4)cc13)N(C)S(=O)(=O)C2` are 0.25%, 1.65% and -0.23%.
With `COc1cc(Nc2nccc(N3CCC(NC(=O)c4cccc(NC(C)=O)c4)C3)n2)cc(OC)c1OC` (centres undefined), the inhibition in test [1] was 0.31%; in test [2] it was 0.55%; in test [3], -0.85%.
The corresponding values for `CN(C)c1cccc2c1nc(-c1ccco1)n2CCNCc1ccccc1` are -0.08%, 1.58% and -0.13%.
For `CN1CCN(CC(O)CNC(=O)Nc2ccc(Br)cc2)CC1` (centres undefined) the same measures were 3.01%, 3.45% and -0.7%.
With `NS(=O)(=O)c1cccc(Nc2nccc(-c3cnn4ncccc34)n2)c1`, the figures for the inhibition in test [1], in test [2] and in test [3] were 50.6%, 76.5% and 64.8%, respectively.
For `CC(CCc1ccc(OCc2ccccc2)cc1)NCC(O)c1ccccc1` (centres undefined) the same measures were -1.32%, 0.43% and -0.69%.
For `CN1CCN(c2ccnc3ccc(NC(=O)Cc4cccc(Cl)c4Cl)cc23)CC1` the same measures were 1.15%, -1.14% and -0.31%.
The corresponding values for `Clc1ccc(CNCCCCCCNCc2ccc(Cl)cc2)cc1` are -1.01%, 1.71% and -1.04%.
Take `CN1CCC(NCc2ccc(-c3ccc(S(=O)(=O)NCc4ccccc4)s3)cc2)CC1`: the inhibition in test [1] was 6.58%; in test [2], 6.78%; in test [3] it was 4.55%.
The corresponding values for `COc1ccc(C(=O)NCCCCN2CCC(c3ccc4c(c3OC)CCCC4)CC2)cc1-c1ccc(C(F)(F)F)cc1` are -1.89%, 0.84% and -1.69%.
As for `Cc1nc2ccc([N+](=O)[O-])cc2c(=O)n1OCc1ccccc1`, the inhibition was found to be 2.26% in test [1], 2.03% in test [2] and 2.66% in test [3].
For `CC(C)c1cc2c(ccc3nc(N)nc(N)c32)[nH]1` the same measures were 9.81%, 31% and 8.49%.
`Fc1ccc2[nH]c(-c3cccc(-c4ccc(CNCCc5ccncc5)cc4)c3)nc2c1`: the results for the inhibition in test [1], in test [2] and in test [3] were 13.9%, 12.6% and 11.4%, respectively.
For the molecule `CCC(C)CN1C(=O)C(c2ccccc2)(c2ccccc2)N=C1N` (centres undefined), the inhibition in test [1] was 2.09%; in test [2], 2.72%; in test [3], 2.04%.
Turning to `Cc1cc(NCCC(=O)Nc2ccccc2)nc(NCC2CCCCC2)n1`, the inhibition stood at 5.97% in test [1], 3.39% in test [2] and 3.6% in test [3].
For `CCn1cc(C(=O)O)c(=O)c2cc(F)c(N3CCN(S(=O)(=O)c4ccc(N)cc4)CC3)cc21` the same measures were 0.77%, 0.41% and -4%.

The inhibition is the relative decrease from the control value, in per cent.
